Only some compounds are listed: those with a hit (about 3.5% of all), similar ones and a draw of the others.
TEAD-YAP block: TEAD-YAP interaction inhibition | AID 1259422 | inhibition, % at 9.12 µM | HEK-TIYL cells, TEAD-Gal4/YAP UAS-luciferase luminescence | 640,000 tested, 1.4% active; in the data active = inhibition above about 32%
MITF inh: inhibitors of human MITF; AlphaScreen MITF homodimerization, bead proximity signal; AID 1259374; inhibition, % at 2.6 µM; 650,000 tested, 0.91% active; in the data active = inhibition above about 50%
GPR151 activ: activators of human GPR151. Q8TDV0. PathHunter beta-arrestin GPR151 cells, luminescence. activation, % at 11.2 µM. 650,000 tested, 1% active; in the data active = activation above about 4.9%
FBW7 act: human FBW7 E3 ligase activation, primary screen; Q969H0; AlphaScreen FBW7–phospho-cyclin E peptide binding, activator screen; normalized activity (activation), % at 26.1 µM; 650,000 tested, 0.13% active; AID 1259310; in the data active = normalized activity above about 1.9%;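 also: purified mutant Fbw7 with reduced substrate affinity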
Target sequence (Q969H0 whole entry, looked up): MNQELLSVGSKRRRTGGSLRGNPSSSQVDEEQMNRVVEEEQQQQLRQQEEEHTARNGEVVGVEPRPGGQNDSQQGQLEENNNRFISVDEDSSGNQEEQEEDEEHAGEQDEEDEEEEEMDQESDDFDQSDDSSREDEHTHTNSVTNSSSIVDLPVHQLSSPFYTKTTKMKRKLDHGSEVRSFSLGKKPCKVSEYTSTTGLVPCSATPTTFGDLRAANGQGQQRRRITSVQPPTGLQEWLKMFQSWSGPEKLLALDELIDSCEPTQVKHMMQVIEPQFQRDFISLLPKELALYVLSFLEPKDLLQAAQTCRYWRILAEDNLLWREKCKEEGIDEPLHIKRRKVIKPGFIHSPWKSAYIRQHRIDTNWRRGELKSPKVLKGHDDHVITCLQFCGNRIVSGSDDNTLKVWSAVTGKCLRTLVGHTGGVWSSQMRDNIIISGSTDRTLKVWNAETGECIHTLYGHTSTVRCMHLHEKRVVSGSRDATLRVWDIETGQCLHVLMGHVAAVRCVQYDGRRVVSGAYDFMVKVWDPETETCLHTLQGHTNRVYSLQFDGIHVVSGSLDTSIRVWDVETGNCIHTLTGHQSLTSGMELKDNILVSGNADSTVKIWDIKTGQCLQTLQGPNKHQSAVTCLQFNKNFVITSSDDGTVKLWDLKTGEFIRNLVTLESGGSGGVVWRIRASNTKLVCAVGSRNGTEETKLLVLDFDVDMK
MITF inh conf: human MITF inhibition, confirmation | AlphaScreen MITF homodimerization, biotin/His-MITF beads | 4,700 tested, 16% active | shares compounds with MITF inh | inhibition, % at 2.6 µM;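 active = inhibition above a cutoff derived from the DMSO control wells, cut at about 28% in these data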;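 also: inhibitors lower the bead chemiluminescence by keeping MITF from dimerizing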
AlphaScreen intf2: optically interferes with AlphaScreen signal; LysRS AlphaScreen counterscreen, signal interference, triplicate; AID 1259376; 4,700 tested, 7.6% active; shares compounds with MITF inh; inhibition, % at 2.6 µM;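 active = inhibition above a cutoff derived from the DMSO control wells, cut at about 30% in these data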
Each line names hits and unclear results; the compound was inactive in the other large screens (follow-up assays come after a bar, where shown).

COc1cc(OC)c(OC)cc1CN1CCN(Cc2ccc(OC)c(OC)c2OC)CC1	MITF inh 59 | MITF inh conf inactive | AlphaScreen intf2 inactive
CC(=O)C1=C(O)C(=O)N(CCN2CCNCC2)C1c1ccc(F)cc1 (stereo not given)	MITF inh 101 | MITF inh conf inactive | AlphaScreen intf2 inactive
c1ccc2c(OCCCN3CCNCC3)cccc2c1	none
Cc1nc2nc(SCC(=O)NC3CCCCC3)nn2c(C)c1Cc1cccc(Cl)c1	none
CC(=O)c1ccc(NC(=O)/C=C/c2ccc3c(c2)OCO3)cc1	none
Cc1cc(OCCN2CCNCC2)cc(C)c1Cl	MITF inh 62 | MITF inh conf inactive | AlphaScreen intf2 inactive
O=C(CCC1CCCCC1)Nc1nc2ccccc2s1	MITF inh 92 | MITF inh conf inactive | AlphaScreen intf2 inactive
Cc1ccc2c(=O)cc(-c3cc(C(=O)O)cc4c3OCOC4)oc2c1	none
CC(C)(C)NC(=O)c1ccccc1NC(=O)CN1C(=O)c2ccccc2C1=O	none
COc1ccc(CN2CCN(C(=O)c3ccc([N+](=O)[O-])cc3)CC2)cc1	MITF inh 60 | MITF inh conf inactive | AlphaScreen intf2 inactive
CN1CCN(CCOCCOc2ccc(Cl)cc2)CC1	none
COC(=O)c1ccc(Oc2c(C(F)(F)F)oc3cc(O)ccc3c2=O)cc1	none
CCN1CCN(CCOCCOc2cccc(Oc3ccccc3)c2)CC1	MITF inh 79 | MITF inh conf inactive | AlphaScreen intf2 inactive
COc1ccc(C)cc1NC1CCCCC1	MITF inh 77 | MITF inh conf inactive | AlphaScreen intf2 inactive
O=C(Nc1ccc(Cl)c(-c2nc3ccccc3o2)c1)c1ccccc1F	none
COc1ccc(-c2cc3ccc(O)c(CN4CCOCC4)c3oc2=O)cc1	none
CN(C)/C(CBr)=C1/N=C(c2ccccc2)OC1=O	none
c1ccc(-c2ccccc2OCCCCN2CCOCC2)cc1	MITF inh 77 | MITF inh conf inactive | AlphaScreen intf2 inactive
Cn1c(SCC(=O)Nc2ccc3c(c2)OCCO3)nc2c(c1=O)SCC2	none
c1ccc(-c2ccccc2OCCOCCN2CCNCC2)cc1	MITF inh 75.5 | MITF inh conf inactive | AlphaScreen intf2 inactive
Cc1ccc(-n2[nH]c(C)c(C=Nc3ccc4nc(C)[nH]c4c3)c2=O)cc1	none
COCCNCCCCOc1c(C)cccc1C(C)(C)C	none
O=C(c1ccc([N+](=O)[O-])cc1)N1CCN(Cc2cccnc2)CC1	MITF inh 74 | MITF inh conf inactive | AlphaScreen intf2 inactive
O=S(=O)(Cc1ccccc1)NCC1CCCN(C2CCOCC2)C1 (stereo not given)	none
O=C(NC1CC1)c1ccnc(-c2cccs2)c1	MITF inh 65.5 | MITF inh conf inactive | AlphaScreen intf2 inactive
C/C=C/c1cnc(-c2cccnc2)nc1C1CCN(C(=O)C2=CCCC2)CC1	none
COc1cc(C)ccc1OCCOCCN1CC(C)OC(C)C1 (stereo not given)	MITF inh 56.5 | MITF inh conf inactive | AlphaScreen intf2 inactive
O=C(NCc1cccc(F)c1)C1CC2CCCN2C12C(=O)Nc1ccccc12 (stereo not given)	none
COC(=O)C(=O)Nc1nnc(C2CCCC2)s1	MITF inh 78.7 | MITF inh conf inactive | AlphaScreen intf2 inactive
O=c1[nH]cc(S(=O)(=O)O)c2ccccc12	MITF inh 65 | MITF inh conf inactive | AlphaScreen intf2 inactive
Cc1ccc(Cl)cc1NC(=O)CN1CCNC(=O)C1	none
CCOc1ccccc1CN(CCc1ccc2c(c1)OCO2)Cc1ccc(OC)cc1OC	none
Fc1ccc(CN2CCN(Cc3ccc4c(c3)OCO4)CC2)c(F)c1	MITF inh 60.9 | MITF inh conf inactive | AlphaScreen intf2 inactive
O=C(CNCCCN1CCOCC1)Nc1ccc2c(c1)OCO2	MITF inh 70.8 | MITF inh conf inactive | AlphaScreen intf2 inactive
CCOC(=O)c1cnn(-c2ccccc2Cl)c1CNCCNC(C)=O	MITF inh 83.1 | MITF inh conf inactive | AlphaScreen intf2 inactive
Cc1ccc(-n2c(SCC(N)=O)nc3sc4c(c3c2=O)CCC4)cc1	none
CCC(C)c1ccc(N2CC(C(=O)Nc3ccc(NC(C)=O)cc3)CC2=O)cc1 (stereo not given)	none
CN(C)C(=O)c1cc(CNCc2cccc(Cl)c2)cc(NC(=O)c2ccccn2)c1	none
Cc1ccc(C(=O)Nc2ccc3nc(SCc4ccc(C(C)(C)C)cc4)sc3c2)cc1	none
Oc1ccc(CNc2cccc(Cl)c2)c2cccnc12	MITF inh 52.3 | MITF inh conf 107.1 | AlphaScreen intf2 100.3
CCOC(=O)c1c(NC(=O)CN(C)Cc2ccccc2)sc2c1CC(C)(C)NC2(C)C	MITF inh 65.4 | MITF inh conf inactive | AlphaScreen intf2 inactive
COc1cc(OC)c(OC)cc1CN1CCN(Cc2cc(OC)c3c(c2)OCO3)CC1	MITF inh 59 | MITF inh conf inactive | AlphaScreen intf2 inactive
Cc1ccc(C(C)C)c(OCC#CCN2CCOCC2)c1	MITF inh 55 | MITF inh conf inactive | AlphaScreen intf2 inactive
C[C@@H](Nc1cc(Cl)ncn1)c1ccccc1	none
O=C(NCCc1c[nH]c2ccccc12)c1ccc(OC2CCN(C(=O)C3CC3)CC2)cc1	none
COc1ccc2ccccc2c1CN1CCSCC1	MITF inh 54.0 | MITF inh conf inactive | AlphaScreen intf2 inactive
CCOc1cc(C=O)cc(I)c1OCC(N)=O	none
Cc1cc(C)c2c(c1)[C@@H]1C=CC[C@@H]1[C@H](c1ccc(C(=O)O)cc1)N2	none
COc1ccc(C2/C(=C(/O)c3ccc(F)cc3)C(=O)C(=O)N2CCCCCC(=O)O)c(OC)c1 (stereo not given)	none
CCC(=O)c1ccccc1OCCCCN1CCN(CC)CC1	MITF inh 60 | MITF inh conf inactive | AlphaScreen intf2 inactive
Cc1cc(C)cc(C(=O)O/N=C(\N)c2cccnc2)c1	MITF inh 55.7 | MITF inh conf inactive | AlphaScreen intf2 inactive
COC(=O)c1nn(-c2ccc(F)c(Cl)c2)cc1O	none
COc1cc2nc(NCCCN3CCCC3=O)nc(Nc3cc(OC)c(OC)c(OC)c3)c2cc1OC	none
COC(=O)c1ccc(N2C(=O)c3ccc(Oc4cccc(N)c4)cc3C2=O)cc1	none
CCOc1ccc(-c2nn3c(COc4ccccc4)nnc3s2)cc1	none
CC1CN(C2CCN(S(=O)(=O)c3ccc(F)cc3)CC2)CC(C)O1 (stereo not given)	MITF inh 57 | MITF inh conf inactive | AlphaScreen intf2 inactive
c1cncc(CN2CCN(Cc3cccnc3)CC2)c1	MITF inh 60.1 | MITF inh conf inactive | AlphaScreen intf2 inactive
COc1ccc2ccccc2c1/C=C1/SC(=S)NC1=O	none
CCCNc1nc(Nc2cc(OC)c(OC)c(OC)c2)nc2c1ncn2CCN1CCCC1=O	none
O=C(COC(=O)c1cc(F)c(F)cc1Cl)Nc1ccc(F)cc1	none
c1ccc(OCCNc2nc(N3CCN(c4ccccn4)CC3)nc3c2ncn3C2CCCCC2)cc1	none
CCOc1ccc(CN2CCN(Cc3ccc(OC)cc3OC)CC2)cc1	MITF inh 68.4 | MITF inh conf inactive | AlphaScreen intf2 inactive
O=C(c1cccnc1)N1CCN(Cc2ccco2)CC1	MITF inh 53 | MITF inh conf inactive | AlphaScreen intf2 inactive
Cc1ccc(-c2[nH]ncc2CN2CCN(C)CC2)cc1	MITF inh 69.0 | MITF inh conf inactive | AlphaScreen intf2 inactive
Nc1nc(Nc2ccc(-n3ccnc3)cc2)cc(Nc2ccc3c(c2)OCO3)n1	none
Cc1cn[nH]c1C1CCCN(Cc2cn(C)nc2C)C1 (stereo not given)	none
C=CCNCCOCCOc1c(C)cccc1C(C)(C)C	MITF inh 67.6 | MITF inh conf inactive | AlphaScreen intf2 inactive
O=S(=O)(c1ccc2ccccc2c1)N1CCN(Cc2ccccc2Cl)CC1	MITF inh 58 | MITF inh conf inactive | AlphaScreen intf2 inactive
